Measured values taken from PubChem BioAssay AID488969 (Vanderbilt High Throughput Screening Facility, 2010).
The full ranking holds about 110,000 compounds; the median of “z-score” is about -0.1, and the highest 2% start at about 2. What follows is part of a selection rich in the highest values, with near analogues and random picks from the rest. Calls of active or inactive are those of the source.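 Rule for the calls: active = z-score in the third read window above 3 or below -3; inactive = the rest.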

Biological target: Metabotropic glutamate receptor 8 (Rattus norvegicus) (UniProt P70579)
Sequence (P70579 whole entry, looked up): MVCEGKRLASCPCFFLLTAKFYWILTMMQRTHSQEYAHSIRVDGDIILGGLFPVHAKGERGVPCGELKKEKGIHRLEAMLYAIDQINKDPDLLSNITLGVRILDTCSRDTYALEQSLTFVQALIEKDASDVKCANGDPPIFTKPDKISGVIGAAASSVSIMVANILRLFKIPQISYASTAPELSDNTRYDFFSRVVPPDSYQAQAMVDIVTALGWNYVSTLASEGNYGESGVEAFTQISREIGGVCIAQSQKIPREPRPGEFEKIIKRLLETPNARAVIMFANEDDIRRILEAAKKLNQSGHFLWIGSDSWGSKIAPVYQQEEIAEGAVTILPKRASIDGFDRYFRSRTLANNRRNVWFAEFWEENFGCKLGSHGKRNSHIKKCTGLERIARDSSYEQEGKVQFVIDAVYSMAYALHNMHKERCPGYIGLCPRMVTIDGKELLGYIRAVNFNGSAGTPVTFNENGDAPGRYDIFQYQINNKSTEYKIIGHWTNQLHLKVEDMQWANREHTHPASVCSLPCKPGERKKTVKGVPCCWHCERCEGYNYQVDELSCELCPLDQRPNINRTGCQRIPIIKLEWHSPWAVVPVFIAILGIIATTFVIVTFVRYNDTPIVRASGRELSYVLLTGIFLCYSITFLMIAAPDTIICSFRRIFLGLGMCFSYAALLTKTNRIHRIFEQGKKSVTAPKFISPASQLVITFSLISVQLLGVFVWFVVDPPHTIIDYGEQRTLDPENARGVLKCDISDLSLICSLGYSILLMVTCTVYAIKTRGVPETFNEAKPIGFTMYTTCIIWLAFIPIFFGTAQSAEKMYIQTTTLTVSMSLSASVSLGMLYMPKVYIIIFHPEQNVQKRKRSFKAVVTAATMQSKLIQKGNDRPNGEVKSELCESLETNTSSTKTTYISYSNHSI
Test: mGluR8 Gi/Go-coupled signaling modulation – cell-based, rat, thallium flux, HTS, primary screen (AID 488969)
Details: HEK293 rat mGluR8, GIRK (G protein-gated inwardly rectifying potassium channel) thallium flux, FluoZin2; at 10 µM; stronger effect = higher value; submaximal glutamate (EC20) added with thallium

Compound | z-score
COc1ccc(OC)c(NC(=O)CSc2nc(C)cs2)c1 | 0.389
O=C(NCc1ccccc1Cl)c1ccccc1Oc1ccccc1 | -0.412
CC(C)/C=N/NC(=O)c1ccc(Cl)cc1 | -0.254
O=c1[nH]c(-c2cccnc2)nc2ccccc12 | -0.073
O=C(CN1CCN(CC(=O)Nc2ccccn2)CC1)Nc1ccccn1 | -0.212
COc1ccccc1Nc1nc2nonc2nc1N1CCCCC1C (stereo not drawn) | -0.202
N=c1sccn1CC(=O)Nc1cc(Cl)ccc1Oc1ccccc1 | 1.02
CCOc1ccccc1C(=O)NC(CO)C(=O)O (stereo not drawn) | -0.109
CN1C2C=C3C(C#N)=C(N)C(C#N)(C#N)[C@@H](c4ccsc4)[C@@H]3C1CC2 (stereo partly drawn) | 4.01 (active)
COc1ccc(CNC(=O)CN(c2cc(C)cc(C)c2)S(=O)(=O)c2c(C)noc2C)cc1 | -0.0907
CCOC(=O)C(Oc1ccc2c(-c3ccccc3)cc(=O)oc2c1C)c1ccccc1 (stereo not drawn) | -0.0738
CCCCN(CC)CCCNC(=O)CC1Nc2ccccc2NC1=O (stereo not drawn) | 0.0522
CCOC(=O)Cc1csc(NC(=S)NC(=O)C(C)(C)C)n1 | 1.73
O=C(Nc1ccc2oc(-c3ccncc3)nc2c1)c1cccs1 | -1.18
O=C(CN1CCCCCCC1)N/N=C/c1ccc(F)c(F)c1 | -0.563
COc1cccc(NC(=O)N(Cc2cc3cc(C)cc(C)c3[nH]c2=O)CC2COCCO2)c1 (stereo not drawn) | -0.438
CCn1c(-c2cc3c(C(F)(F)F)nn(C)c3s2)n[nH]c1=S | 7 (active)
CC(Sc1ncnc2ccccc12)C(=O)Nc1ccc2c(c1)OCCO2 (stereo not drawn) | -0.25
COc1ccc(C2C(C(N)=O)=C(C)Nc3nc(-c4ccccc4)nn32)cc1OC (stereo not drawn) | 0.875
Cc1ccc(NC(=O)CN2C(=O)S/C(=C\C(=O)Nc3ccc(Cl)cc3)C2=O)cc1 | -0.0557

Compound | z-score
Nc1ccc(C(=O)Nc2nc3ccccc3s2)cc1 | -0.363
C=CCN(CC=C)C(=S)NC(=O)c1ccc(OC)c(Br)c1 | 15.4 (active)
COc1ccc(OCC(=O)O/N=C(\N)Cc2ccc(Cl)cc2Cl)cc1 | 0.353
Cc1cc(C2=NNC(=NCc3ccccc3)SC2)c(C)n1-c1c(C)n(C)n(-c2ccccc2)c1=O | -0.278
C/C(=N\NC(=O)c1ccc(C)cc1C)c1ccc(-n2ccnc2)cc1 | -0.0942
O=C(Nc1nnc(-c2ccccc2)o1)c1cc(Cl)sc1Cl | 11.3 (active)
Cc1c(Cl)cccc1-n1ccnc1SCC(=O)O | -0.317
Cc1cccc(N2C(=O)CS/C2=N\NC(=O)c2ccc(Cl)cc2)c1C | 3.96 (active)
CC1CCN(CCCOc2ccc(OCc3ccccc3)cc2)CC1 | 0.441
Cc1ccc(-c2n[nH]c(=S)n2/N=C/c2ccc(C)o2)cc1 | -1.27
CCOC(=O)c1cnc(SCC(=O)Nc2cc(OC)cc(OC)c2)nc1N | 0.341
NC(=O)/C=C\c1cn(-c2ccccc2)nc1-c1ccc2c(c1)OCCO2 | 2.14
Cc1ccc(C2CC2c2n[nH]c(=S)n2-c2ccc(C)cc2)cc1 (stereo not drawn) | 2.34
Cc1ccc(OCC(=O)Nc2ccccc2N2CCOCC2)c(C)c1 | 0.00977
CCCCCn1c(SCC(=O)OC)nc2c1c(=O)[nH]c(=O)n2C | 2.01
S=c1[nH]nc(COc2ccccc2)n1/N=C/c1cccs1 | 0.649
CCn1c(SCC(=O)Nc2ccccc2OC)nc2ccccc2c1=O | -0.373
CCOC(=O)COc1c(OC)cc(Cl)cc1C1Nc2ccccc2C(=O)N1c1ccccc1 (stereo not drawn) | 0.355
O=C(NN1CCOCC1)c1cc(-c2ccccc2)nc2ccccc12 | -0.494
Cc1oc2c(C)c3oc(=O)c4c(c3cc2c1C)CCC4 | -0.532

Compound | z-score
CCOc1ccc(N(CC(=O)N2CC=C(c3ccccc3)CC2)S(=O)(=O)c2c(C)noc2C)cc1 | -0.285
COC(=O)Nc1sc2c(c1C(=O)N1CCOCC1)CCC(C)C2 (stereo not drawn) | 0.0522
COc1cccc(CNCc2ccc(SC)cc2)c1OC | -0.19
CS(=O)(=O)N(CC(=O)NCc1ccncc1)c1ccc(Cl)c(Cl)c1 | -0.214
CC(C)(C)OC(=O)COc1cc(OCC(=O)OC(C)(C)C)c2c(=O)cc(-c3ccccc3)oc2c1 | -0.331
CN1CCN(C(=O)CN(Cc2ccc(Cl)cc2)S(C)(=O)=O)CC1 | 0.244
Cc1cc(Nc2ccccc2)n(C(=O)c2ccc(Cl)cc2)n1 | 0.82
O=C(Nc1ccccc1Oc1ccccc1)c1ccccc1F | -0.161
O=C(c1cccs1)c1cn(CC(=O)N2CCc3ccccc3C2)c2ccccc12 | -0.134
CCOC(=O)N1CCN(c2cc3nccnc3cc2F)CC1 | -0.142
O=c1nc(NCc2ccccc2Cl)cn[nH]1 | 0.66
c1cncc(C(c2nnnn2C2CCCC2)N2CCN(Cc3ccc4c(c3)OCO4)CC2)c1 (stereo not drawn) | 0.0897
CC1CCN(c2cc(N)c(Cl)cc2[N+](=O)[O-])CC1 | -0.475
Cc1cc2nc(-c3ccco3)cc(C(F)(F)F)n2n1 | 0.0437
CCOC(=O)c1c(-c2ccccc2)csc1NC(=S)NC | 7.44 (active)
COc1ccc(N(C(=O)Cn2nnc(-c3ccc(Cl)cc3)n2)C(C(=O)NCC2CCCO2)c2ccc(C)cc2)cc1 (stereo not drawn) | -0.126
CC(=O)OCC(=O)Nc1ccc(N=Nc2ccccc2)cc1 | 0.277
CC1CCN(c2ccccc2NC(=O)c2ccc(F)cc2)CC1 | -0.52
